Consider 37 compounds from PubChem BioAssay (NCI).

About 83,000 compounds went through this panel and 20% of them were active in at least one assay; those are over-represented in the sample as a whole.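 Growth was measured after 48 h exposure to one concentration of compound in 96-well plates. Values under 10 count as active.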 Unmarked numbers belong to inactive results. Calls of active or inactive are those of the source.

For the test, the system named is A549/ATCC NSCLC. The test can be described thus: NCI-60 one-dose screen, 48 h (100 = growth as untreated, 0 = no growth, -100 = all killed). The settings on record: 10 µM unless noted.
On to `COc1cc(C2CC(c3cc(OC)c(OC)c(OC)c3)=NN2C(C)=O)ccc1OCc1ccccc1` (configuration not stated), for which the growth is 31.8%.

Turning to `Cc1cc(N=C2NC(=O)CS2)n[nH]1`, the growth is 109%.

Consider `C=C1CC[C@@H]2[C@]3(C)COC(c4cn[nH]c4-c4ccc(OC)cc4)O[C@@H]3CC[C@@]2(C)[C@@H]1C/C=C1/C(=O)OCC1O` (some centres not stated), for which the growth was 7.46% (active).

As for `COc1cc2c(c(OC)c1OC)C(=O)CC(c1cccc(NC(=O)c3cc(N)ccc3Cl)c1)O2` (configuration not stated), the growth was 71.5%.

Turning to `O=C(N=Nc1c(O)[nH]c2ccc(Cl)cc12)c1ccc2nc(-c3ccccc3)[nH]c2c1`, the growth was 94.3%.

For the compound `CNC(=O)c1cc(Oc2ccc3nc(NC(=O)Nc4cccc(OC(F)(F)F)c4)sc3c2)ccn1`, the growth was 35.2%.

As for `COc1cc2c(c(OC)c1OC)C(=O)CC(c1cccc(NC(=O)c3cc([N+](=O)[O-])ccc3Cl)c1)O2` (configuration not stated), the growth is 35.6%.

Consider `COc1ccc(C2=NN(C(C)=O)C(c3ccc(OCc4ccc(Cl)cc4)c(OC)c3)C2)cc1OC` (configuration not stated), for which the growth is 29%.

For `COc1ccc2cc([C@H](C)C(=O)N/N=C/c3ccc(Br)cc3)ccc2c1`, the growth is 100%.

`CCCCCCCCc1ccc(C(=O)Nc2ccc(C)cc2C(=O)O)cc1C`: the growth is 85.8%.

Take `CSc1ccccc1NC(=O)c1ccc2nn(/C(C#N)=C/c3ccccn3)nc2c1`: the growth is 0.0722% (active).

As to `COCOc1ccc2c(=O)c(C)c(C(=O)N[C@@H](Cc3ccccc3)C(O)C(=O)NCCc3ccc(OC)cc3)oc2c1` (some centres not stated), the growth is 100%.

On to `CSc1ccc(C(=O)Nc2ccc3nnn(/C(C#N)=C/c4ccccn4)c3c2)cc1`, for which the growth was 15%.

On to `COc1ccc(NC(=O)Cn2c(/C=C/c3cccc([N+](=O)[O-])c3)nc3ccccc3c2=O)cc1`, for which the growth was 84.7%.

Regarding `CC1(C)CC[C@]2(C(=O)Nc3ccc(Br)cc3)CC[C@]3(C)C(=CCC4[C@@]5(C)C[C@@H](O)[C@H](O)[C@@](C)(CO)C5CC[C@]43C)C2C1` (some centres not stated), the growth is 17.2%.

In the case of `N#Cc1c(-c2cccc(Cl)c2Cl)cc(-c2c[nH]c3ccccc23)[nH]c1=O`, the growth is 67.2%.

On to `O=c1onc(-c2cc3ccccc3nc2Cl)n1-c1cccc2ccccc12`, for which the growth is 55.5%.

For the compound `CCN(CC)CCOc1ccc(Nc2ncc3cc(-c4ccc(O)c(C#N)c4)c(=O)n(C)c3n2)cc1`, the growth was 94.8%.

Take `Cc1ccc(NC(=O)[C@]23CCC(C)(C)CC2C2=CCC4[C@@]5(C)C[C@@H](O)[C@H](O)[C@@](C)(CO)C5CC[C@@]4(C)[C@]2(C)CC3)cc1` (some centres not stated): the growth is 20.5%.

For `N#Cc1c(NCc2ccccc2)n[nH]c1Nc1ccccc1`, the growth is 31.6%.

`CCCSc1nc(NCCc2c[nH]c3ccccc23)c(C#N)c(-c2ccc(OC)cc2)n1`: the growth is 53.3%.

Consider `O=C(NNc1ccccc1)n1c(=O)c2ccccc2c(=O)n1-c1ccccc1`, for which the growth is 83.1%.

As to `COc1cc(C2CC(c3cc(OC)c(OC)c(OC)c3)=NN2C(C)=O)ccc1OCc1ccc(F)cc1` (configuration not stated), the growth is 50.8%.

For the compound `CN1CCN(Cc2ccc(C(=O)Nc3cccc(C#Cc4cccc5[nH]nc(N)c45)c3)cc2C(F)(F)F)CC1`, the growth was -88.8% (active).

As for `COc1ccc(C(=O)/C=C/c2cccc3ccccc23)cc1S(N)(=O)=O`, the growth is 7.01% (active).

Take `O=C(/C=C/c1ccc(O)c(O)c1)NC1CCOC1O` (configuration not stated): the growth was 99.4%.

With `C=C1CCC2C3(C)COC(c4ccccc4F)OC3CCC2(C)C1CC(O)C1=CCOC1=O` (configuration not stated), the growth was 67.7%.

Regarding `COc1cc(/C=C/C(=O)c2ccc(C)cc2)ccc1Oc1nc(Nc2ccc(F)cc2)nc(N(C)C)n1`, the growth is 60%.

In the case of `COc1cc2oc(-c3cccc(C(=O)Nc4ccc(Cl)cc4)c3)cc(=O)c2c(OCCNC(=O)[C@@H](N)CCC(=O)O)c1OC`, the growth is 103%.

On to `C=C1CCC2C3(C)COC(c4ccc(F)cc4)OC3CCC2(C)C1CC(O)C1=CCOC1=O` (configuration not stated), for which the growth was 59.6%.

Turning to `Cc1ccc(C(SCCNCc2cc(N(C)C)ccn2)(c2ccccc2)c2ccccc2)cc1`, the growth is -3.31% (active).

Take `COc1ccc(-c2c(Nn3cnnn3)no[n+]2[O-])cc1`: the growth was 67.1%.

Turning to `CC1=C(C(=O)c2ccccc2)C(c2cccc3ccccc23)n2c(nc3ccccc32)N1` (configuration not stated), the growth was 40.8%.

Consider `CC1(C)CC[C@]2(C(=O)Nc3ccccc3)CC[C@]3(C)C(=CCC4[C@@]5(C)C[C@@H](O)[C@H](O)[C@@](C)(CO)C5CC[C@]43C)C2C1` (some centres not stated), for which the growth was 39.2%.

On to `O=C(N/N=C/c1ccc(-c2ccc(O)cc2)o1)c1[nH]c2ccc(Br)cc2c1-c1ccccc1`, for which the growth is 11.2%.

As to `CC(=O)Nc1ccc(-c2cn(-c3cccc(C(=O)Nc4ccc(N5CCN(C)CC5)cc4)c3)nn2)cn1`, the growth was 76.1%.

For the compound `COc1cc2oc(-c3cccc(NC(=O)[C@H](Cc4ccccc4)NC(=O)OC(C)(C)C)c3)cc(=O)c2c(OC)c1OC`, the growth was 24.7%.
